Screening data from PubChem BioAssay.
Dicer inh – human Dicer pre-microRNA cleavage inhibition; z-score at 25 µM; 47,000 tested, 6% active; cat-ELCCA pre-miR-21 Dicer processing, chemiluminescence; stronger effect = higher value; Q9UPY3; in the data active = z-score above about 3, passing the limit was not always enough;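 also: plate controls were vehicle for no effect and no enzyme for full effect; higher signal means more uncleaved substrate so more Dicer inhibition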
The depositor's hits bear a star. Only a selection was taken, and hits are over-represented in it overall.

SMILES	Dicer inh
CS(=O)(=O)Nc1nc2n(n1)C(c1ccc(Cl)cc1)C=C(c1ccccc1)N2 (stereo not given)	0.63
COc1cc2c(cc1OC)-c1c(C#N)c(-c3ccc(C)cc3)c(C(=O)c3cccs3)n1CC2	6.2*
COc1ccc(OC)c(C2Nc3c(C)cccc3-c3cc(C)nn32)c1 (stereo not given)	-1.3
CCOC(=O)c1cc2cc3cc(C)ccc3nc2s1	1.9
COC(=O)Cc1nc(NC(=O)c2nc(-c3ccccc3)oc2C)sc1C	0.09
CC(C)c1c(O)nc(SCC(=O)N2CCc3ccccc32)n(-c2ccccc2)c1=O	-1.1
COc1ccc(C(C)=O)cc1CSc1nsc(SCc2cc(C(C)=O)ccc2OC)n1	-1.1
COC(=O)C1=NOC2C(=O)N(c3ccc(OC)cc3)C(=O)C12 (stereo not given)	1
FC(F)(F)c1cc(Nc2nc(C(F)(F)F)cs2)cc(C(F)(F)F)c1	-1.1
Cc1ccc2oc(-c3cccc(N)c3C)nc2c1	2.1
CCOc1ccc2c(c1)C(=O)C(c1cc(=O)c3ccccc3[nH]1)C2=O (stereo not given)	6.1*
Cc1ccc(CSC2=NCCCN2)cc1C	1.8
Cc1ccc(S(=O)(=O)Nc2ccc(-c3cn4cccc(C)c4n3)cc2)cc1	1.7
CC(=O)Nc1ccc(-n2sc3c(c2=S)-c2cccc(C)c2NC3(C)C)cc1	7.9
COc1ccc(/C=C/c2nc3n(n2)C=COc2ccccc2-3)cc1	0.55
O=C(Cn1c(=O)oc2cccnc21)c1ccc(Cl)cc1	-0.54
Cc1ccc(N=Nc2c(C)[nH]n(-c3ccccc3)c2=O)c(C)c1	0.73
CN(C)S(=O)(=O)N1CCc2ccccc2C1	4.9*
Cn1c(=O)c2[nH]c(NCCO)nc2n(C)c1=O	-0.54
CC(C)(CC(=O)O)CC(=O)NCCN1CCNC1=O	0.49
COC(=O)CCCN1C(=O)c2cccc3cccc(c23)C1=O	3.6*
Cc1ccc(C2CC(C(F)(F)F)n3nc(C(=O)N4CCN5CCCC5C4)c(Cl)c3N2)cc1 (stereo not given)	-1.7
O=C(NC(=S)N1CCN(C(=S)NC(=O)c2ccccc2)CC1)c1ccccc1	0.78
Cn1nc(-c2ccccc2)c(C#N)c1S(C)(=O)=O	3.2*
CCOC(=O)c1c(C)n(-c2ccccc2)c2ccc(OC)cc12	0.05
SMILES	Dicer inh
Cc1ccccc1/C=C/C1=NCCN1	-0.19
Cc1nc(SCc2ccc(Cl)cc2)[nH]c(=O)c1Oc1ccc(Cl)cc1	-0.17
CCCOc1ccc(C(Nc2ccccn2)c2ccc3cccnc3c2O)cc1 (stereo not given)	2.6
Cc1cc(C)cc(NC(=O)Nc2cccc(C)n2)c1	0.16
FC(F)(F)c1cccc(CSc2ccccc2-n2cccc2)c1	1.4
CCOc1cc(C2c3c(oc4ccc(Cl)cc4c3=O)C(=O)N2Cc2ccc(F)cc2)ccc1O (stereo not given)	1.6
O=C1C2CC=C(Cl)CC2C(=O)N1c1ccc2ccccc2c1 (stereo not given)	0.7
COc1cc(CNCc2ccc3c(c2)OCO3)cc(OC)c1	-3.3
COc1ccc(N2C(=O)CSC2c2ccc(Br)cc2)cc1 (stereo not given)	1.3
S=C(N/N=C/c1ccccc1Cl)Nc1cc(Cl)ccc1Cl	-2.9
COC(=O)c1scc(S(=O)(=O)Cc2cccs2)c1N/N=C(\C#N)S(=O)(=O)c1cccs1	6
O=C(Nc1ccccc1C(=O)NCCCn1ccnc1)Nc1c(Cl)cccc1Cl	0.41
CC(C)(C)c1ccc(-c2nc(NCCN3CCOCC3)c3ccccc3n2)cc1	-1.5
CCSc1nnc2c(n1)OC(c1ccc(O)cc1)Nc1ccccc1-2 (stereo not given)	-0.74
CCCN1CNc2nc3ccccc3n2C1	-0.41
Cc1onc(-c2c(Cl)cccc2Cl)c1NC(=O)NNc1ccc(-c2csnn2)cc1	-0.86
O=C(O)c1c[nH]c2ccc(Br)cc2c1=O	77
FC(F)(F)c1cc(/C=C/c2noc(CN3CCCC3)n2)cc(C(F)(F)F)c1	-0.82
c1ccc(-c2c(-c3ccccc3)n(Cc3ccco3)c3ncnc(NCc4ccco4)c23)cc1	2.8
O=C(c1ccccc1Br)N(Cc1cccs1)C1CCS(=O)(=O)C1 (stereo not given)	3.9*
CCCCSC1=C(C#N)C(=O)NC(c2ccc(OC)c(OC)c2)S1 (stereo not given)	3.4*
CN(C)C(=S)NCc1ccc(F)cc1	-0.51
CCOc1cc(-c2ccccc2)[nH]c(=S)n1	-0.69
O=C1CC(Cc2ccccc2)C(=O)N1c1cccc(Cl)c1 (stereo not given)	1.8
COc1ccc(/C(O)=C2\C(=O)C(=O)N(CCCN(C)C)C2c2ccc(N(C)C)cc2)cc1 (stereo not given)	1.1
SMILES	Dicer inh
Nc1nc(NCc2cccs2)nn1-c1ccccc1	4.3*
COC(=O)C1=C(C(=O)c2ccccc2)C(c2ccc(OC)cc2OC)n2nnnc2N1 (stereo not given)	-0.64
Cc1ccc2cc3c(nc2c1)N(c1ccccc1)CC3	-2.5
COc1ccc(C2CC(=O)C3=C(C2)Nc2ccccc2NC3c2ccc(F)c(Br)c2)cc1 (stereo not given)	5.2*
O=C(O)c1cc2cc(Cc3cccnc3)ccc2o1	3.6*
CCCN(C(=O)CC#N)C(=O)Nc1ccc(Cl)cc1	-0.81
Cc1nc(N)ncc1-c1nnnn1-c1ccc(-c2ccccc2)cc1	0.73
CC(C)(C)c1cc2c(c(C(C)(C)C)c1)OCN(CC(=O)O)C2	-1.7
COc1cccc(C2=NN3C(C2)c2cc(Br)ccc2OC3c2ccncc2)c1 (stereo not given)	6.7*
O=c1[nH]cc(NCc2ccccc2)c(=O)[nH]1	-10
O=C(OCCS(=O)(=O)c1ccccn1)c1cccc(Cl)c1	-1.1
O=C(Nc1cccc2nsnc12)c1cccs1	-0.16
Cc1ccc(S(=O)(=O)Nc2cc(Cl)c3oc(=O)sc3c2)cc1	11*
Cc1cc(C)c2c3c1C1C=CCC1CN3C(C(=O)O)C1CC=CC21 (stereo not given)	-2
CCc1ccc(C2C(C#N)=C(C)NC3=C2C(=O)CC(c2ccccc2)C3)cc1 (stereo not given)	0.27
Nc1ccc(Nc2ccc(N)cc2S(=O)(=O)O)cc1	44*
Cn1c(SCc2ccc(F)cc2)nnc1-c1oc2nc(-c3ccccc3)cc(-c3ccco3)c2c1N	-0.83
COc1ccc(C2CC(=O)c3cnc(NC4OC(=O)c5ccccc54)nc3C2)cc1OC (stereo not given)	-1.3
COc1ccccc1N1CC(C)(C)C(=O)NC1=S	6.2*
O=C(NC(=O)c1c(Cl)cccc1Cl)Nc1c(F)cc(F)cc1Br	-0.58
COc1ccc(C2NC(=O)C(=O)/C2=C(\O)c2ccc(Br)cc2)cc1 (stereo not given)	1.5
CCc1ccc(CN(C)CCc2ccccn2)cc1	1.9
CC(C)CNc1nc(Oc2ccc(=O)n(-c3ccccc3)n2)nc(N2CCOCC2)n1	3.6*
CC(C)NC(=O)NNC(=O)C(C)n1nnc(-c2cc(C(F)(F)F)cc(C(F)(F)F)c2)n1 (stereo not given)	0.32
Fc1ccc(NCc2cccnc2)cc1	3.2*
Cc1nc2c(sc(=S)n2-c2ccccc2)c(=O)[nH]1	0.12
S=C(NCCc1ccccc1)Nc1cc(Cl)c(Cl)cc1Cl	4.7*
